Each structure is given as a SMILES string. Several values for one entry are separate records, joined by “and”; a condition that tells them apart may be missing. Identical values can stand only once. Among all 330,000 compounds or so, about 1,100 (0.33%) were called active. No stated cut-off is given here; in the data, active means inhibition above about 35%; inactive means the rest. For the sample, actives were picked, then their nearest neighbours and some compounds at random. The source holds several records for some structures; these can differ, active in one and inactive in another.

The nature of this assay: lowers stimulated NF-kB luciferase signal in 697 B cells – cell-based, luminescence, uHTS, B-cell NF-kB inhibitor project, primary screen (AID 435022). As to conditions: 697 B-cell NF-kB luciferase reporter, PMA/ionomycin, 16 h; at 4 µM; stronger effect = higher value. On the technique in general: Reporter assays use an easily measured gene product as a stand-in for the process of interest.
One may read the inhibition as the change of the read-out against control, counted positive when it falls. As to `COC(=O)C1=C(C(=O)c2ccc(C)cc2)C(c2ccccc2)n2nnnc2N1` (centres undefined), the inhibition was 36.7% (active).

As for `NC(=O)C1CCN(C(=O)CC2C(=O)NCCN2Cc2cccc(Oc3ccccc3)c2)CC1` (centres undefined), the inhibition is -2.05% (inactive).

As for `C[C@@]12C(=O)N(c3cccc(Br)c3)C(=O)N1[C@H](c1ccc(Cl)cc1)[C@@H]1C(=O)N(C3CCCCC3)C(=O)[C@@H]12`, the inhibition is -15.6% (inactive).

As to `O=C1Nc2ccc(Br)cc2/C1=N/N=C/C1=C(N2CCOCC2)C(=C\c2ccccc2)/CC1`, the inhibition is 13.3% (inactive).

On to `CCC(C)(C(=O)Nc1ccccc1C)N(C(=O)CNC(C)=O)c1ccc(C)cc1` (centres undefined), for which the inhibition is 14.7% (inactive).

In the case of `CCCCC(CC)CNC(=O)C(=O)C1C(=O)Nc2ccccc21` (centres undefined), the inhibition is 13.5% (inactive).

On to `CC1(C)Oc2ccc3ccc(=O)oc3c2/C(=N/O)C1=O`, for which the inhibition is -15.2% (inactive).

For `CN(Cc1nc(-c2cnccn2)no1)Cc1n[nH]c2c1CCCCC2`, the inhibition was 2.89% (inactive).

Consider `COc1ccc(C(=O)n2nc(-c3ccc(Cl)cc3)nc2N)cc1OC`, for which the inhibition is 39.3% (active).

In the case of `O=C(CS(=O)(=O)Cc1ccccc1)Nc1cccnc1`, the inhibition was -24.8% (inactive).

With `Cc1cc(Nc2cc(N3CCN(C)CC3)nc(Sc3ccc(NC(=O)C4CC4)cc3)n2)n[nH]1`, the inhibition was 37% (active).

For the molecule `CCOc1ccc(C(=O)Nc2cc(Cl)ccc2-n2cncn2)cc1OC`, the inhibition is 14% (inactive).

`O=C(O)c1ccc(COc2c(F)c(F)cc(F)c2F)o1`: the inhibition is 4.23% (inactive).

Regarding `Cc1oc2c(C)c3oc(=O)c(CC(=O)N[C@@H](CC(C)C)C(=O)N[C@@H](Cc4ccccc4)C(=O)O)c(C)c3cc2c1C`, the inhibition was 22.3% (inactive).

On to `CC(=O)c1c(C)[nH]c(C(=O)COC(=O)c2cccc(S(=O)(=O)N(C)c3ccccc3)c2)c1C`, for which the inhibition is -50% (inactive).

For `O=C(Cc1ccccc1)N1CCN(S(=O)(=O)c2ccc([N+](=O)[O-])cc2)CC1`, the inhibition was 4.38% (inactive).

Regarding `CN(C)S(=O)(=O)c1ccc(N2CCCC2)c(C(=O)Nc2ccc(Br)cc2F)c1`, the inhibition was 9.57% (inactive).

Take `Cc1onc(-c2c(F)cccc2Cl)c1C(=O)OCC(=O)N1C(C)CCCC1C` (centres undefined): the inhibition is -2.55% (inactive).

Regarding `COC(=O)c1cc(OC)c(OC)cc1NC(=O)C1CCCO1` (centres undefined), the inhibition was 6.92% (inactive).

Regarding `c1ccc(Cc2cc[n+](Cc3ccccc3)cc2)cc1`, the inhibition is -7.68% (inactive).

For `COc1ccc2cc(CCl)c(Cl)nc2c1`, the inhibition is -1.58% (inactive).

With `COC(=O)/C(C#N)=C/c1occc1C`, the inhibition is 5.66% (inactive).

In the case of `O=C(Nc1cccnc1)c1cc([N+](=O)[O-])ccc1Cl`, the inhibition was 12.2% (inactive).

On to `CCCNC(=O)c1ccc(N2CCC3(CC2)CC(c2ccc(Cl)cc2)=NO3)c([N+](=O)[O-])c1`, for which the inhibition was -1.96% (inactive).

Turning to `Cc1nc2ccccc2c(=O)n1-c1ccc(F)c(NC(=O)c2cccs2)c1`, the inhibition is -10.2% (inactive).

Turning to `COc1ccc(OCC(=O)N2CCN(C(=O)c3cccs3)CC2)cc1`, the inhibition is 26.7% (inactive).

In the case of `Cc1ccc(C)c(NC(=O)CN(C)C(=O)COc2ccc3ccccc3c2)c1`, the inhibition was 1.04% (inactive).

On to `COC(=O)c1ccccc1NC(=O)C1CC(=O)N(c2ccc(OC)cc2)C1` (centres undefined), for which the inhibition is 2.44% (inactive).

For `Clc1ccc(C[n+]2cc(-c3ccccc3)n3c2CCC3)cc1`, the inhibition was -17.7% (inactive).

For `COc1ccc(CCNC(=S)N2CCN(S(=O)(=O)c3ccc(F)cc3)CC2)cc1`, the inhibition was -1.95% (inactive).

`CCCCn1c(N)c(N(CCC(C)C)C(=O)COC(=O)c2ccc(CC)cc2)c(=O)[nH]c1=O`: the inhibition is -5.34% (inactive).

For `Cc1cc(C(=O)O)c(S(C)(=O)=O)s1`, the inhibition was 4.07% (inactive).

Take `Cn1c(-c2ccc(F)cc2)cc2onc(-c3ccccc3Cl)c2c1=O`: the inhibition was -275% (inactive).

Regarding `O=C(NC(Nc1nc2ccc([N+](=O)[O-])cc2s1)(C(F)(F)F)C(F)(F)F)c1ccccc1`, the inhibition is 99.5% (active).

For `O=C(O)CCn1c(O)c(C=C2N=c3ccccc3=N2)sc1=S`, the inhibition was 55.2% (active).

For `O=C(Nc1ccc(C(F)(F)F)cc1)c1cccc(-n2cnnn2)c1`, the inhibition was -26.7% (inactive).

For the molecule `C/C=C(/C)C(=O)OC1Cc2c(ccc3ccc(=O)oc23)OC1(C)C` (centres undefined), the inhibition is 47.2% (active).

In the case of `COc1ccc(CNC(=O)[C@@H]2CC=C[C@@H]3CCN(C4CC4)C(=O)[C@@H]32)cc1`, the inhibition was 37.2% (active).

For the molecule `Cn1c(CCc2ccccc2)nnc1SCC(N)=O`, the inhibition is -1.05% (inactive).

As for `CCCCCCCCCCOC(=O)C[N+](C)(C)CC1CCCCC1O` (centres undefined), the inhibition was 10.5% (inactive).

Consider `COc1ccc(CNC(=O)C2CCN(S(C)(=O)=O)CC2)cc1`, for which the inhibition was 3.89% (inactive).

For `O=C(Nc1ccc2c(c1)OCO2)c1ccc(N2C(=O)c3ccccc3C2=O)cc1`, the inhibition is -7.07% (inactive).

For `CC(C)n1cnc2c(Nc3cccc(Cl)c3)nc(N(CCO)CCCO)nc21`, the inhibition is -41.1% (inactive).

Consider `CCc1ccc(CNC(=O)CCc2nc(-c3cccs3)no2)cc1`, for which the inhibition is -6.74% (inactive).

Turning to `COc1ccc(C(=O)n2nc(C)c(Br)c2C)cc1OC`, the inhibition is -0.0717% (inactive).

Regarding `CCCNC(=O)c1ccc(N2CCC3(CC2)CC(c2cccc(Br)c2)=NO3)c(NC(=O)c2ccco2)c1`, the inhibition is 35.6% (active).

As to `COc1ccc(/C=C2\SC(=S)N(CCC(=O)Nc3ccccn3)C2=O)cc1OC`, the inhibition is 47.5% (active).

On to `Cc1ccc(C(=O)C[n+]2cc(-c3ccccc3)n3c2CCCCC3)cc1`, for which the inhibition was 38.8% (active) and 16% (inactive).

`COc1ccc(CNC(=O)C[C@H]2C[C@H](C(=O)N3CCOCC3)[C@@]3(C)c4[nH]c5cc(CCC(=O)N(C)C)ccc5c4CCN3C2=O)cc1OC`: the inhibition was 11.5% (inactive).

As to `O=C(Nc1ccccc1N1CCN(C(=O)c2ccccc2)CC1)c1ccco1`, the inhibition was 6.77% (inactive).

Turning to `CC1CCCCN1C(=O)Cn1c(=O)oc2cc(S(=O)(=O)N3CCCCC3)ccc21` (centres undefined), the inhibition is 4.87% (inactive).

Regarding `COc1ccccc1OCc1nnc(SCC(N)=O)n1-c1ccccc1`, the inhibition was -18.9% (inactive).

Take `COc1ccc(C(=O)n2nc(-c3ccc(C)cc3)nc2N)cc1OC`: the inhibition is 7.38% (inactive).

For `O=C(C(NS(=O)(=O)c1cccc2nsnc12)c1ccccc1)N1CCN(c2ccccc2)CC1` (centres undefined), the inhibition was -0.239% (inactive).

For the molecule `COc1ccccc1NC(=O)C1=C(C)Nc2nnnn2C1c1cccc(Br)c1` (centres undefined), the inhibition is -22.3% (inactive).

As for `Cc1cnc(C(=O)Oc2cccc(Cl)c2Cl)cn1`, the inhibition was 9.86% (inactive).

Consider `O=S1(=O)N=C(N(CCO)/N=C/c2ccccc2F)c2ccccc21`, for which the inhibition is 11.3% (inactive).

As to `COc1ccc(CNC(=O)CNC(=O)c2sc3ccccc3c2Cl)cc1OC`, the inhibition was 35% (active).

Regarding `O=C(Cn1cnc2ccccc2c1=O)NNC(=O)c1ccccc1F`, the inhibition is 1.67% (inactive).

The values above are taken from PubChem BioAssay AID435022 (Sanford-Burnham Center for Chemical Genomics, 2010).
